Hits are enriched below; roughly 13% of the tested compounds scored in any of these assays.
HCV inh – qHTS Assay for Inhibitors of Hepatitis C Virus (HCV). Huh7.5.1 HCVcc-Cre infection, luciferase reporter, 44 h. Potency, µM (doses to about 41.8 µM), inactives show top-dose activity change, negative = inhibition, hits mostly inhibitors. AID 651820, 2012. hit rate 3.4% among 340,000; further: potency means the concentration at half of the fitted maximal effect
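Infectious HCVcc-Cre (~0.5 moi) was added to cells just after compound, with cells seeded 4 h earlier at 1,000 per well. Luciferase activity after 44 h culture reported infection; substrate was incubated 15 min at room temperature before reading.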
Pf growth 48h – Primary qHTS for delayed death inhibitors of the malarial parasite plastid, 48 hour incubation | P. falciparum luciferase growth in erythrocytes, 48 h | Potency, µM (top dose mostly 28.7 µM), without a hit: at the top dose activity change, negative = inhibition, hits mostly inhibitors | hit rate 5.9% among 310,000; further: potency means the concentration at half of the fitted maximal effect
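Parasite viability was followed by luminescence of a genomically integrated firefly luciferase. Cultures held 0.1% parasitemia at 2% hematocrit (final), incubated under 5% CO2 at 37 C.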
HCMV inh – qHTS Assay for inhibitors of the human cytomegalovirus (HCMV) | activity change, negative = inhibition, % at 57.5 µM | HFF cells, HCMV-luciferase reporter, 72 h; active compounds read low | hit rate 4.5% among 410,000 | AID 1259415, 2018; in the data active means activity change below about -60%; inconclusive means no clear call, values can overlap the other calls; inactive means above about -39%
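Compounds were evaluated in HFFs infected with an HCMV luciferase reporter virus (MOI 1 PFU/cell). Luciferase in lysates collected 72 h post infection served as the replication measure.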
Pf growth 96h – Primary qHTS for delayed death inhibitors of the malarial parasite plastid, 96 hour incubation; P. falciparum luciferase reporter growth, 96 h; AID 504834, 2011; Potency, µM (top dose mostly 28.7 µM), for inactives: top-dose activity change, negative = inhibition, usual class: inhibitors; hit rate 6.9% among 320,000; further: potency means the concentration at half of the fitted maximal effect
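P. falciparum expressing integrated firefly luciferase grown in erythrocytes (2% hematocrit, 0.05% parasitemia final) with compounds for 96 hours at 37 C, 5% CO2. Growth inhibition read as loss of luminescence after adding luciferase detection reagent.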
Starred values were filed as active, the others as inactive; ? = inconclusive; . = no result shown; [ ] = dose if it differs, or a comment. Unless noted, the call rests on the fitted dose curve; in most records, active means well fitted inhibition curve with a large enough effect; inconclusive means small, poorly fitted or top-dose-only effect, or another doubt; inactive means no such curve, though single readings can be large or run the other way. On the % scale 0 is the no-effect control and ±100 the full control effect.

SMILES	HCV inh	Pf growth 48h	HCMV inh	Pf growth 96h
C=C1[C@@H](CCO)N(S(=O)C(C)(C)C)C[C@@H]1C (stereo partly drawn)	.	.	-13	.
Cc1ccccc1-n1ncc2c1CC(C)(C)CC2NC(=O)C1=CC(=O)CC(C)(C)O1 (stereo not drawn)	.	?	-8	9.3µM*
CCOC(=O)c1[nH]c(C)c(CN(CCc2ccccc2)C(=O)CCC(=O)O)c1C	15%	-35%	-7	4.1µM*
COc1ccc(-c2nc(C)c(CCNC(=O)c3ccccc3Br)s2)cc1OC	.	.	167	.
COc1ccc(S(=O)(=O)N2CCCCC2)cc1NC(=O)CCCOc1ccc(C)cc1	?	10µM*	0	?
CN(C)CCn1c(=O)n(-c2cccc(Cl)c2)c(=O)c2c3c(sc21)CCCCC3	-25%	13µM*	-28	?
CCC(=O)N1CCc2cc(Br)cc(S(=O)(=O)N3CCC(C(=O)NC(C)C)CC3)c21	1%	6.6µM*	1	6%
COc1cccc(N2CCN(c3ncnc4c3c(-c3ccccc3)cn4-c3ccc(C)cc3)CC2)c1	.	.	-63*	.
CCCN(CCC)CCCNC(=O)Cn1cnc2sc(C)c(S(=O)(=O)N3CCC(C)CC3)c2c1=O	13%	-7%	56	22%
COC(=O)c1nn(-c2ccccc2)c2nnc(Cc3ccc(C)cc3)c(=O)n12	-6%	6%	-108*	-25%
CCC(c1ccc(O)c(O)c1)C(CC)c1ccc(O)c(O)c1 (stereo not drawn)	13µM*	.	.	.
COc1cc(NC(=O)C2CCCC2)c(OC)cc1Cl	-7%	.	?	9.3µM*
COc1cc2c(cc1OC)C1O[C@](c3ccsc3)(C2)Oc2cc(-c3ccccc3)oc(=O)c21	.	?	.	1.5µM*
Cc1ccn(CC(=O)N2CCCC(N3CCN(c4ccccc4F)CC3)C2)n1 (stereo not drawn)	22%	11%	2	13µM*
COCCCNC(=O)Cn1c(=O)n(-c2cccc(C)c2)c(=O)c2c1c1cc(C)ccc1n2C	.	.	-21	.
CCOCCc1nn2c(=O)cc(COC(=O)c3ccccc3NC(=O)C3CCCCC3)nc2s1	.	.	-1	.
Cc1ccc2c(CN3CCOCC3)cc(=O)oc2c1C	17%	33%	36	?
Cc1noc(C)c1S(=O)(=O)N1CCCC(C(=O)NCCc2ccc(Cl)cc2)C1 (stereo not drawn)	?	12µM*	37	.
CCOc1ccc(CCNC(=O)c2cn(CC)c3ccc(S(=O)(=O)N4CCCCCC4)cc3c2=O)cc1OCC	.	.	-34	.
CCCn1c(COc2cccc(C)c2)nc2ccccc21	.	.	14	.
CCc1ccc(NC(=O)CN2C(C(=O)OC)=C(c3ccccc3)c3ccccc3S2(=O)=O)cc1	.	.	-5	.
Cc1ccc(C)c(OCC(=O)Nc2ccc(S(=O)(=O)N3CCN(C)CC3)cc2)c1	-14%	?	-12	?
CC1Cc2ccccc2N1C(=O)c1ccc(Br)o1 (stereo not drawn)	-3%	.	69	.
CCCCC(CC)C(=O)NCCCN1CCN(CCCNC(=O)C(CC)CCCC)CC1 (stereo not drawn)	7%	5.9µM*	.	-2%
O=S(=O)(Nc1ccc(Cl)cc1NS(=O)(=O)c1ccccc1)c1ccccc1	0.5µM*	.	-29	.
SMILES	HCV inh	Pf growth 48h	HCMV inh	Pf growth 96h
COc1ccccc1C(=O)Nc1ccc2nc(SCC(=O)N3CCCc4ccccc43)sc2c1	.	.	19	.
Cc1ccc2[nH]c(CSc3nnc(C)s3)cc(=O)c2c1	.	.	2	.
COc1cc(-c2nc(-c3cccc(C)c3)no2)cc(OC)c1OC	-16%	-17%	52	.
O=C(Nc1cccc(-c2cccc(F)c2)c1)C1CCN(CC2CCOC2)CC1 (stereo not drawn)	?	?	-21	27%
COc1ccc(NC(=O)CSc2ccc3nnc(CCNC(=O)c4ccccc4)n3n2)cc1	14%	-14%	-32	?
O=S(=O)(c1ccc(Br)cc1)c1nc(-c2ccccc2)oc1NCCN1CCOCC1	?	?	-3	9.3µM*
COc1ccc(NS(=O)(=O)c2cc(-c3onc(C)c3C)ccc2C)c(OC)c1	.	.	12	.
CCn1c(C(c2ccccc2)c2ccccc2)n[nH]c1=S	12%	.	-27	?
CCOC(=O)C1(Cc2ccccc2Cl)CCN(Cc2csc(C(C)=O)c2)CC1	13µM*	?	-8	?
O=C(NCCCN1CCOCC1)c1ccc(Sc2ccc(F)cc2)c([N+](=O)[O-])c1	?	5%	21	0%
CCc1ccc2nc(N(CCCN(C)C)C(=O)c3ccc(S(=O)(=O)N4CCCC4)cc3)sc2c1	?	?	-36	?
Cc1cc(-c2ccc(C)c(S(=O)(=O)NCc3cccs3)c2)on1	.	.	0	.
CC(C)(C)NCCOCCOc1ccccc1-c1ccccc1	-21%	?	-10	3.7µM*
Cc1ccc(NC2=CC(=O)CC(c3ccccc3)C2)cc1 (stereo not drawn)	-22%	?	?	?
CCN(CC(=O)NCc1cccs1)C(=O)/C=C/c1cc(Br)ccc1OC(F)F	-12%	?	?	10µM*
CC1CN(C(=O)Nc2ccccc2)c2ccccc2-[n+]2ccsc21 (stereo not drawn)	?	-4%	-39	1%
Cc1cc(Nc2ccc(F)c(Cl)c2)n2nc(C)nc2n1	-11%[8.37 µM]	3.3µM*	12	10%
COc1ccccc1C(=O)Nc1nc2ccccc2[nH]1	-4%	-72%	-76*	-61%
COc1cc(OC)cc(-c2cc3nc(C)c(CCC(=O)Nc4ccc(F)c(Cl)c4)c(C)n3n2)c1	.	.	-62*	.
O=C(CNc1ccccc1Cl)Nc1cc(S(=O)(=O)N2CCOCC2)ccc1Cl	-27%	?	-13	?
CCNc1ccc(Br)cc(C(=O)/C=C/c2c(Cl)cccc2Cl)c1=O	13µM*	?	.	?
COCCn1c(=O)[nH]c2cc(C(=O)N3CCN(Cc4ccc5c(c4)OCO5)CC3)ccc2c1=O	7%	.	?	.
CCC(CC)c1nn2c(=O)cc(COc3ccc(NC(=O)c4cccc(Cl)c4)cc3)nc2s1	.	.	-6	.
COc1ccc(/C=N/Nc2cc(C)nc(NS(=O)(=O)c3ccc(C)cc3)n2)cc1	2%	17%	-62*	18%
COC(=O)c1ccc(NC(=O)CC2C(=O)N(c3ccc(C)cc3)C(=O)N2Cc2ccc(OC)cc2)cc1 (stereo not drawn)	.	.	-25	.

Screens deposited in PubChem by National Center for Advancing Translational Sciences (NCATS).
